Shown are actives, neighbours in structure and some others; about 11% of the full set was active somewhere.
HPGD inh: HPGD (human) dehydrogenase inhibition; P15428; purified HPGD, NADH fluorescence kinetic, PGE2 substrate; Potency, µM, hits mostly inhibitors; 4.3% of 150,000 active
Target sequence (P15428 whole entry, looked up): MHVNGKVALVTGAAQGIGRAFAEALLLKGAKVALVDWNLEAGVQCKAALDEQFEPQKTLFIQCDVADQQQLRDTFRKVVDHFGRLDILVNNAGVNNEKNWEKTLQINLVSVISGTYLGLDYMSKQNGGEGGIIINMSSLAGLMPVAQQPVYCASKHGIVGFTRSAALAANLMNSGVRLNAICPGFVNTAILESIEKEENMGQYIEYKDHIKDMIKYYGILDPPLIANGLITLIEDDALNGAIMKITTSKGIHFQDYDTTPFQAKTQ
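NADH formation kinetics: reaction with 30 uM PGE2 and 1 mM NAD+ (final), 20 nM enzyme, Tris-HCl pH 8 with Tween 20, after 15 min compound preincubation at room temperature. Fluorescence change, last versus first of five reads.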
PNC assembly inh: blocks assembly of the perinucleolar compartment; PC3M PTB-GFP, PNC prevalence imaging, 16 h; stronger effect = lower value; activity change (PNC), negative = inhibition, % at 10 µM; 3.1% of 140,000 active; AID 2417;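 active = readout at or below -70, meaning at least 70% loss of cells showing the perinucleolar compartment, a nuclear body marking cancer cells; inconclusive = readout between -30 and a set limit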
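Read-out is percentage of cells bearing a perinucleolar compartment, from automated 20x imaging of fixed, Hoechst-stained PC3M PTB-GFP cells. Cells were seeded 4 h, then exposed 16 h to compound (23 nl of library stock) in duplicate plates.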
ALDH1A1 inh: inhibitors of human aldehyde dehydrogenase 1A1 | Purified ALDH1A1, NADH fluorescence, propionaldehyde substrate | Potency, µM (titrated, usually from 75.3 µM), hits mostly inhibitors | 7.3% of 220,000 active | AID 1030
Hits are given with their value; - = inactive; ? = inconclusive; . = no result given; [ ] = remark or other dose. Unless noted, calls follow the shape of the dose curve; as a rule, active = well fitted inhibition curve with a large enough effect (not every such curve was filed as active); inconclusive = small, poorly fitted or top-dose-only effect, or another doubt; inactive = no such curve, though single readings can be large or run the other way.

SMILES	HPGD inh	PNC assembly inh	ALDH1A1 inh
COc1ccccc1N1CCN(/N=C/c2cccc(OC)c2O)CC1	.	.	-
CC1(C)C(c2ccco2)=[N+]([O-])C2(CCCCC2=O)N1O (stereo unspecified)	-	-	-
CC(C)Sc1nc2sc3c(c2c2nnc(SCC(=O)NCc4ccco4)n12)CCCC3	-	?	-
COC(=O)CN1C(=O)C2(C(C#N)=C(N)Oc3ccccc32)C2=C1CC(C)(C)CC2=O (stereo unspecified)	-	-	6.3µM
CCn1c(C)c(C(C)=O)c(N2CCN(C(c3ccccc3)c3ccccc3)CC2)nc1=S	.	.	14µM
COC(=O)CSc1nnc(-c2ccc(NS(=O)(=O)c3ccccc3)cc2)o1	18µM	-	-
COC(=O)C(Cc1ccccc1)NC(=O)C(CC(C)C)NC(=O)OC(C)(C)C (stereo unspecified)	-	-112	-
CCN(CC)S(=O)(=O)c1ccc(C(=O)NCc2n[nH]c(=S)n2Cc2ccccc2)cc1	-	-	2.51µM
COC(=O)CSc1nc2[nH]ncc2c(=O)[nH]1	.	.	-
O=C(O)c1cc2cc(Cc3cccnc3)ccc2o1	-	.	-
CC(=O)NC(=S)NNC(=O)COc1ccc([N+](=O)[O-])cc1	.	.	22µM
CC(=O)N1CCC(=O)N(C(C)C)c2ccccc21	-	-	-
O=C(CC1CCCC1)Nc1ccc2c(c1)CCC2	14µM	-	-
CC(=O)Nc1ccc(S(=O)(=O)N[C@H](C(=O)O)C(C)C)cc1	-	-	10µM
CCOC(=O)C1CCCN(C(=O)c2cc3c(C)nc4ccccc4c3o2)C1 (stereo unspecified)	-	?	-
Cn1c(SCC2CCCCC2)nnc1-c1ccncc1	-	-	?
Cn1c(-c2ccc(C(C)(C)C)cc2)n[nH]c1=S	?	-	32µM
CSCC[C@H](NC(=O)OC(C)(C)C)c1nnc(SCC(=O)Nc2ccc(C)cc2C)o1	-	-	-
Cc1ccc(NC(=O)CC2SC3=NCCN3C2=O)cc1 (stereo unspecified)	-	-	3.55µM
N#CC(Cc1ccc(OC(F)F)cc1)c1nc2ccccc2[nH]1 (stereo unspecified)	-	-	-
Cc1ccc2nc(-c3sc4nc(C)cc(C)c4c3N)[nH]c2c1	?	-	?
CC(=O)c1cccc(NC(=S)NC(=O)c2ccccc2Br)c1	-	-	?
Cc1cccc(/C=C(\c2nc3ccccc3[nH]2)S(=O)(=O)c2ccccc2)c1	-	-82	-
Oc1c(N=NC(=S)Nc2ccccc2F)c2ccccc2n1Cc1ccccc1F	.	.	20µM
O=C1c2ccccc2C(Nc2ccc(S(=O)(=O)N3CCCCC3)cc2)N1c1ccccn1 (stereo unspecified)	-	-	5µM
SMILES	HPGD inh	PNC assembly inh	ALDH1A1 inh
O=C(NCc1cccnc1)c1cccc(S(=O)(=O)N2CCCCC2)c1	-	-	-
CCOC(=O)CC(=O)N/N=C/c1c(N)n(C)c(=O)n(C)c1=O	.	.	-
O=C1C(=O)N(CNc2cccnc2)c2ccccc21	16µM	?	-
CC(C)CCNC(=O)c1sc2ccc(S(=O)(=O)N3CCCCC3)cc2c1N	?	?	-
O=C(Nc1cccc(C(=O)O)c1)/C(=C\c1ccc2c(c1)OCO2)NC(=O)c1ccc(Br)o1	.	.	-
CC(c1ccccc1)C(CC(=O)O)C(=O)NC1CCCCC1 (stereo unspecified)	-	?	-
S=c1[nH]nc(-c2ccccn2)n1/N=C/c1ccccc1	?	?	-
COC(=O)[C@@]1(Cc2ccc(F)cc2)[C@H]2c3cc(C(=O)N(C)C)n(Cc4ccc(S(C)(=O)=O)cc4)c3C[C@H]2CN1C(=O)c1ccccc1	-	.	?
CC(C)(C)NC(=S)NC(=O)C12CC3CCC(CC(C3)C1)C2	-	-	?
CCOC(=O)N1C2=NC(C(=O)OC)=C(C(=O)OC)[C@@H]3N(C)c4ccccc4[C@]23C[C@H]1C(=O)OC	-	.	-[13.5 µM]
Brc1cc2c(cc1/C=N/Nc1nc(N3CCCCC3)nc(N3CCCCC3)n1)OCO2	.	.	-
COc1ccc(NC(=O)CSc2nc3c([nH]c4ccccc43)c(=O)n2C)cc1	.	.	-
Cc1nnc(SCC(=O)NCc2ccc3c(c2)OCO3)[nH]c1=O	-	-	-
Oc1cc(-c2ccccc2)c2ccccc2c1	?	-	?
Cn1c(SCC(=O)c2ccccc2)nnc1C1CC1	-	-	?
COC(=O)c1c(NC(=S)Nc2ccc(F)cc2[N+](=O)[O-])sc2c1CCCCC2	.	-	4µM
O=C(NC1CCCCC1)C(=S)NCCc1ccccc1	.	.	18µM
O=C(COC(=O)C1CCN(/C=C/C(=O)C(F)(F)F)CC1)Nc1cccc(F)c1	-	?	?
O=S(=O)(c1cccs1)N1CCN(S(=O)(=O)c2cccs2)CC1	.	.	-
CCOc1ccc2[nH]cc(C(=O)NCCCN3CCOCC3)c(=O)c2c1	.	.	-
COc1ccc(Nc2cc(=O)n(C3CCCCC3)c(=O)[nH]2)c(OC)c1	-	-	7.1µM
CN(CC[C@@H](Oc1ccc(-c2ccccc2)cc1)c1ccc(F)cc1)CC(=O)O	-	.	?
COc1ccc(C(=O)n2nc(-c3ccco3)nc2SC)cc1OC	?	-	28µM
N/C(COc1cccc(C(F)(F)F)c1)=N\NC(=O)c1cccnc1Oc1ccccc1	-	?	-
O=C(Nn1c(-c2ccccc2)nc2ccccc2c1=O)C1CCC1	-	-	?
SMILES	HPGD inh	PNC assembly inh	ALDH1A1 inh
Cc1ccc(Cc2nnc3n(-c4ccccc4)nc(C(=O)c4ccccc4)n3c2=O)cc1	-	-	?
N#Cc1cc([N+](=O)[O-])cnc1Nc1ccccc1	-	-	-
O=C(NCc1cccnc1)C(=O)NCC1OCCN1S(=O)(=O)c1ccccc1 (stereo unspecified)	-	-	-
COC(=O)Cn1c(CCS(=O)(=O)c2ccc(C)cc2)nc2ccccc21	-	-	-
Cc1c(C(c2ccc(N(C)C)cc2)c2c(C)n(C)n(-c3ccccc3)c2=O)c(=O)n(-c2ccccc2)n1C	.	.	18µM
O=C(COC(=O)c1ccc2c(c1)OCCO2)Nc1cccc(S(=O)(=O)N2CCOCC2)c1	.	.	-
NS(=O)(=O)c1ccc(NC(=S)Nc2cc(Cl)c(Cl)cc2Cl)cc1	-	?	?
CCC(=O)n1nc(-c2ccco2)nc1SCc1ccccc1	13µM	?	?
CC(C)CCNC(=O)CCCOc1cc(=O)n(C)c2ccccc12	16µM	-	-
CCCCn1c(Cc2ccccc2)n[nH]c1=S	?	-	14.1µM
Cc1cc(SCC(=O)N/N=C/c2ccc(O)cc2O)c(C)cc1Br	20µM	?	-
O=C(NC(=S)Nc1ccc(CN2CCOCC2)cc1)c1ccc([N+](=O)[O-])cc1	-	?	?
O=S(=O)(c1ccccc1)N1CCC2(CC1)OCCO2	.	.	-
Cc1cc(/C=C2\SC(=O)NC2=O)c(C)n1-c1ccc(N2CCOCC2)cc1	.	.	-

Source: PubChem (National Center for Advancing Translational Sciences (NCATS))
